Results filed as inconclusive are left out. The source made the active and inactive calls. How the source made its calls, unless noted: active means hit-call score of the fitted dose curve at least 0.9, where 1 is the maximum; inconclusive means response in the unintended direction; inactive means score below 0.9.

Read-out in experiment [1]: Cytochrome P450 2C19 (Homo sapiens) (UniProt P33261)
Put plainly: CLD_CYP2C19_48hr: CellzDirect (CLD) Gene Expression Assay for xenobiotic metabolism (CYP2C19) at 48 hours (AID 2283700).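 Further: fitted upward so actives raise CYP2C19 mRNA above the 0.2% DMSO vehicle.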 The procedure, abridged:
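Primary human hepatocytes (two donor preparations) dosed daily for two days, harvested at 48 h; CYP2C19 mRNA induction measured by qNPA chemiluminescence. Gain-of-signal fitted relative to 0.2% DMSO vehicle as baseline.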

Read-out in experiment [2]: xenobiotic metabolism (CYP1A2), CYP1A2 (gene 1544)
Put plainly: CLD_CYP1A2_48hr: CellzDirect (CLD) Gene Expression Assay for xenobiotic metabolism (CYP1A2) at 48 hours (AID 2283703). The procedure, abridged:
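Primary human hepatocytes from two donor preparations were dosed daily for two days at multiple concentrations in 0.2% DMSO vehicle. CYP1A2 mRNA was measured at 48 hours by chemiluminescent quantitative nuclease protection assay, with gain of signal fitted versus DMSO and cytotoxicity annotated from morphology.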

Read-out in experiment [3]: glucuronosyltransferase (UGT1A1), UGT1A1 (gene 54658)
The experiment is described as follows: CLD_UGT1A1_48hr: CellzDirect (CLD) Gene Expression Assay for glucuronosyltransferase (UGT1A1) at 48 hours (AID 2283709).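 Further: actives increase expression relative to DMSO so potency refers to induction.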 A digest of the protocol:
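Human primary hepatocytes dosed daily for two days (0.2% DMSO vehicle), harvested at 48 h. UGT1A1 mRNA induction measured by quantitative nuclease protection assay with chemiluminescence; gain of signal versus DMSO; cytotoxicity flagged from morphology.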

Read-out in experiment [4]: sulfotransferase (SULT2A), SULT2A1 (gene 6822)
Put plainly: CLD_SULT2A_48hr: CellzDirect (CLD) Gene Expression Assay for sulfotransferase (SULT2A) at 48 hours (AID 2283710).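 Further: hits raise SULT2A1 transcript above the 0.2% DMSO vehicle baseline.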 A digest of the protocol: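 Primary human hepatocytes (two donor preparations) dosed daily for two days with chemicals at multiple concentrations, vehicle 0.2% DMSO; SULT2A1 mRNA induction at 48 h by quantitative nuclease protection assay, chemiluminescent read-out, fitted for gain of signal versus DMSO.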

Experiment [5] is described as follows: STM_H9_OrnithineISnorm_perc: Stemina devTOX quickPredict H9 human embryonic stem cell (hESC)-based Assay for Ornithine (ORN) Metabolite Biomarker, Normalized (AID 2283712; active means hit-call score of the fitted dose curve at least 0.9, where 1 is the maximum; inactive means score below 0.9;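 further: ornithine released into spent medium during last day measured by mass spectrometry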). A digest of the protocol:
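Cells: undifferentiated H9 hESC. Dosing: 72 h, media replaced every 24 h. Sample: final 24-h conditioned media, 40% acetonitrile. Read: UPLC-HRMS ornithine area vs 13C standard, % DMSO control.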

Experiment [6] can be described thus: STM_H9_CystineISnorm_perc: Stemina devTOX quickPredict H9 human embryonic stem cell (hESC)-based Assay for Cystine (CYSS) Metabolite Biomarker, Normalized (AID 2283713; active means hit-call score of the fitted dose curve at least 0.9, where 1 is the maximum; inactive means score below 0.9). A digest of the protocol: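 Secreted cystine was measured by UPLC-HRMS in H9 hESC medium after 72h compound exposure with 24-hourly replenishment. Values are standard-normalized areas relative to 0.1% DMSO.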

Experiment [7] is described as follows: Tanguay_ZF_120hpf_ActivityScore_legacy: (Legacy) Oregon State University Tanguay Lab 120 Hour Post-fertilization zebrafish Assay Score for Activity (AID 2283742).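 On AC50: dechorionated Tropical 5D wild-type zebrafish embryos held singly per well; static exposure from 6 hpf until 120 hpf at 28 °C.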 The procedure, abridged:
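Dechorionated Tropical 5D embryos, one per well from 6 hpf, statically exposed to 120 hpf at 28 °C in 0.64% DMSO. Mortality and malformations scored binary by brightfield microscopy; activity score combines 18 endpoints, fitted positively versus DMSO.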

Experiment [8] can be described thus: ArunA_CellTiter_hNC: Viability Assessment in the ArunA Biomedical's Oris Neural Crest (hNC) Cell Migration Assay (AID 2283752). A digest of the protocol:
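Viability of embryonic neural crest stem cells from the H9 line is scored 72 h after dosing, with DMSO as negative control and baseline. A drop in CellTiter Aqueous One signal indicates cytotoxicity.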

The nature of experiment [9]: ArunA_CellTiter_hNP: Viability Assessment in the ArunA Biomedical's Oris Neural Crest (hNC) Cell Migration Assay (AID 2283753). A digest of the protocol: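 H9-derived hNP1 neuroprogenitors, 60,000/well on Matrigel, cultured 16 h, then 72 h chemical exposure in test medium. Cell titer via CellTiter Aqueous One; positive-direction fit vs DMSO.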
Experiment [10] can be described thus: ArunA_Migration_hNP: ArunA Biomedical's Oris Neuroprogenitor (hNP) Cell Migration Assay (AID 2283754). The procedure, abridged: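 Human H9-derived hNP1 neuroprogenitors on Matrigel with LIF/bFGF, plated around seeding stoppers for 16 h at 37C; stoppers removed at start of 72 h chemical exposure. Calcein-AM staining, fluorescence 494/517 nm in detection zone; loss-of-signal vs DMSO; cytochalasin D control.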

Experiment [11] can be described thus: ArunA_NOG_NucleusCount: ArunA Biomedical's Neurite Outgrowth (NOG) Assay for Nucleus Count (AID 2283756). A digest of the protocol:
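Human H9-derived differentiated neurons were exposed for 48 h right after seeding. Hoechst-stained nuclei gated by size and intensity were counted by automated high-content imaging as viable neurons. Loss of signal vs DMSO.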

Experiment [12] is described as follows: CLD_ACTIN_48hr: CellzDirect (CLD) Gene Expression Assay for Baseline Control (Actin) at 48 hours (AID 2283702). A digest of the protocol: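 Primary human hepatocytes (two donor preparations) dosed daily for two days with ToxCast chemicals at multiple concentrations versus 0.2% DMSO vehicle; harvested at 48 h. Actin mRNA measured as a background control by quantitative nuclease protection assay with chemiluminescence.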

Read-out in experiment [13]: xenobiotic metabolism (CYP1A1), CYP1A1 (gene 1543)
Put plainly: CLD_CYP1A1_48hr: CellzDirect (CLD) Gene Expression Assay for xenobiotic metabolism (CYP1A1) at 48 hours (AID 2283705). The procedure, abridged:
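Primary human hepatocytes from two donors dosed daily for two days at multiple concentrations, 0.2% DMSO vehicle; CYP1A1 mRNA induction at 48 h by qNPA chemiluminescence. Cytotoxicity noted by phase-contrast morphology.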

Read-out in experiment [14]: organic anion transporter (SLCO1B1), SLCO1B1 (gene 10599)
The experiment is described as follows: CLD_SLCO1B1_48hr: CellzDirect (CLD) Gene Expression Assay for organic anion transporter (SLCO1B1) at 48 hours (AID 2283707). The procedure, abridged: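 Primary human hepatocytes from two donor preparations dosed daily for two days with multiple concentrations, 0.2% DMSO vehicle. SLCO1B1 mRNA at 48 h by quantitative nuclease protection assay, chemiluminescence; gain-of-signal fitted versus DMSO.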

Experiment [15] can be described thus: STM_H9_OrnCyssISnorm_ratio: Stemina devTOX quickPredict H9 human embryonic stem cell (hESC)-based Assay for Ornithine (ORN):Cystine (CYSS) Ratio (AID 2283714). A digest of the protocol:
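Undifferentiated H9 hESCs exposed 72 h, media and compound replaced every 24 h; final 24-h conditioned media deproteinized and analysed by UPLC-HRMS against C13 spike-ins. Value is the internal-standard-normalized ORN/CYSS ratio versus 0.1% DMSO.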

The nature of experiment [16]: CEETOX_H295R_MTT_cell_viability: Viability Assessment in the CeeTox HT-H295R MTT Assay (AID 2283718; active means hit-call score of the fitted dose curve at least 0.9, where 1 is the maximum; inactive means score below 0.9). The procedure, abridged: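 Human H295R adrenal cells, prestimulated 48 h with 10 uM forskolin, were exposed 48 h to chemicals in 0.1% DMSO. Viability was measured in the same wells by MTT (0.5 mg/ml, 4 h, 37 C), absorbance 570/650 nm, as percent of controls.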
Read-out in experiment [17]: HMG-CoA synthase (HMGCS2), HMGCS2 (gene 3158)
Put plainly: CLD_HMGCS2_48hr: CellzDirect (CLD) Gene Expression Assay for HMG-CoA synthase (HMGCS2) at 48 hours (AID 2283711). The procedure, abridged:
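Primary human hepatocytes from two donors dosed daily for two days, 0.2% DMSO vehicle. HMGCS2 mRNA measured 48 h after dosing by quantitative nuclease protection assay with chemiluminescent read-out; induction fitted relative to DMSO, cytotoxicity flagged by microscopy.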

Chain of Cytochrome P450 2C19 (Homo sapiens) (P33261 whole entry, looked up): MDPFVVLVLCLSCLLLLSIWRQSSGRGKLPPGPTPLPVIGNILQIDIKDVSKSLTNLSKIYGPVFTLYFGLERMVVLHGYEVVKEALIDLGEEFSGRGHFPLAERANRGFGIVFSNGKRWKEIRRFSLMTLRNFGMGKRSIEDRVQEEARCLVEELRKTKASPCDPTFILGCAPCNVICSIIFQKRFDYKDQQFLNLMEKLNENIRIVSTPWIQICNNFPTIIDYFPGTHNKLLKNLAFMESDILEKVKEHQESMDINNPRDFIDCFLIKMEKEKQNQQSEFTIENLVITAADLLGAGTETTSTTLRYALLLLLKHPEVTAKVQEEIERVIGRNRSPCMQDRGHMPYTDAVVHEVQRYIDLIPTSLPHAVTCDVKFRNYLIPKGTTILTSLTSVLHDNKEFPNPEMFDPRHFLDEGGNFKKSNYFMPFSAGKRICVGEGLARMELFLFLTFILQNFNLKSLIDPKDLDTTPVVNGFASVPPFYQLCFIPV

As for `C=CCC1=C(C)[C@@H](OC(=O)[C@@H]2[C@@H](C=C(C)C)C2(C)C)CC1=O`, the compound was classed as inactive in experiment [1], in experiment [2], in [4], in [5], in [6] and in experiment [7]. The outcome in experiment [9], in experiment [10] and in experiment [11] was inactive. Moreover, the AC50 (in general, the midpoint of the concentration-response curve, whichever way the signal moves) is 7.38 µM (active) in experiment [3] and 0.992 µM (active) in [8].

For the compound `CCCCNC(=O)OCC#CI`, the compound was classed as inactive in [1], in experiment [12], in [2] and in experiment [13]. In addition, in experiment [7], the AC50 was 15.8 µM (active).

As for `CCNc1nc(Cl)nc(NCC)n1`, the call in experiment [1], in [14], in experiment [3], in [4], in experiment [6] and in experiment [15] was inactive. The compound was called inactive in [16] and in experiment [7]. The half-maximal activity concentration (AC50) in experiment [2] was 8.97 µM (active); in experiment [13], 3.92 µM (active); in experiment [5], 0.053 µM (active).

With `C=CC1(C)OC(=O)N(c2cc(Cl)cc(Cl)c2)C1=O` (configuration not stated), the result in [1], in experiment [13], in experiment [3], in experiment [4], in [5] and in [6] was inactive. The outcome in [15], in experiment [16] and in experiment [7] was inactive. Further, the AC50 in experiment [2] was 0.966 µM (active).

For the compound `CCOc1cc(Oc2ccc(C(F)(F)F)cc2Cl)ccc1[N+](=O)[O-]`, the call in experiment [1], in [4], in experiment [16] and in [7] was inactive. For the same compound, the AC50 in [2] is 0.845 µM (active); in [13], 1.01 µM (active); in [3], 5.41 µM (active).

Consider `COc1nc(C)nc(NC(=O)NS(=O)(=O)c2ccccc2Cl)n1`, for which the compound was classed as inactive in experiment [1], in experiment [12], in experiment [2], in [13], in [14] and in [3].

For `O=C(O)c1nc(Cl)ccc1Cl`, the call in [1], in experiment [14], in experiment [3], in [4], in experiment [17] and in experiment [7] was inactive. Moreover, the concentration at half-maximal activity (AC50) is 7.28 µM (active) in experiment [2] and 4.17 µM (active) in experiment [13].

As to `COc1ccc(C(c2ccc(OC)cc2)C(Cl)(Cl)Cl)cc1`, the result in experiment [1], in experiment [4], in experiment [5], in experiment [6], in experiment [15] and in experiment [7] was inactive. In addition, the AC50 is 8.31 µM (active) in experiment [2], 20 µM (active) in experiment [13] and 8.36 µM (active) in experiment [3].

For the compound `N#CC(CCc1ccc(Cl)cc1)(Cn1cncn1)c1ccccc1` (configuration not stated), the result in [1], in [12], in experiment [3], in [17], in experiment [16] and in experiment [7] was inactive. In addition, the AC50 in experiment [2] is 2.3 µM (active); in [13], 2.53 µM (active); in experiment [4] it was 20 µM (active).

As for `CS/C(C)=N/OC(=O)N(C)SN(C)C(=O)O/N=C(\C)SC`, the outcome in [1], in [12], in [2], in [13], in experiment [14] and in [3] was inactive. Moreover, the call in [4], in experiment [17] and in experiment [7] was inactive.

With `Oc1ccccc1-c1ccccc1`, the result in experiment [1], in experiment [14], in [3], in experiment [4] and in experiment [16] was inactive. For the same compound, the values for the AC50 in experiment [2] and in [7] were 9.96 µM (active) and 45.8 µM (active), respectively.
